In the library only some 1% were active in any assay of this set; here they are far more common.
Mtb hypoxia rep – PubChem AID 1159583. M. tuberculosis hypoxia-regulated fluorescent reporter, fluorescence. fluorescence inhibition, % (test concentration not listed). 0.1% of 300,000 active; in the data active = fluorescence inhibition mostly above about 23%, no sharp cut-off; inactive = mostly below about 17%
FadD28 binding – inhibitors of FadD28 bisubstrate probe binding, primary screen, biochemical, fluorescence polarization, single point; inhibition, % at 12.5 µM; 0.22% of 360,000 active; in the data active = inhibition above about 8.5%, passing the limit was not always enough
Mtb BioA inh – M. tuberculosis BioA enzyme inhibitors, primary screen, biochemical, plate reader, single point, HTS | inhibition, % at 9.99 µM | 7,8-diaminopelargonic acid synthase BioA (Mycobacterium tuberculosis) | purified M. tuberculosis BioA enzyme | AID 602481, 2012 | 0.096% of 360,000 active; in the data active = inhibition above about 40%
TcdB inh – TcdB glycohydrolase inhibitors, primary screen, biochemical, single point, plate reader; Toxin B (Clostridioides difficile), P18177; TcdB glycohydrolase enzymatic assay; inhibition, % at 9.99 µM; 0.24% of 350,000 active; AID 652162, 2013; in the data active = inhibition above about 10%
Target sequence (P18177 whole entry, looked up): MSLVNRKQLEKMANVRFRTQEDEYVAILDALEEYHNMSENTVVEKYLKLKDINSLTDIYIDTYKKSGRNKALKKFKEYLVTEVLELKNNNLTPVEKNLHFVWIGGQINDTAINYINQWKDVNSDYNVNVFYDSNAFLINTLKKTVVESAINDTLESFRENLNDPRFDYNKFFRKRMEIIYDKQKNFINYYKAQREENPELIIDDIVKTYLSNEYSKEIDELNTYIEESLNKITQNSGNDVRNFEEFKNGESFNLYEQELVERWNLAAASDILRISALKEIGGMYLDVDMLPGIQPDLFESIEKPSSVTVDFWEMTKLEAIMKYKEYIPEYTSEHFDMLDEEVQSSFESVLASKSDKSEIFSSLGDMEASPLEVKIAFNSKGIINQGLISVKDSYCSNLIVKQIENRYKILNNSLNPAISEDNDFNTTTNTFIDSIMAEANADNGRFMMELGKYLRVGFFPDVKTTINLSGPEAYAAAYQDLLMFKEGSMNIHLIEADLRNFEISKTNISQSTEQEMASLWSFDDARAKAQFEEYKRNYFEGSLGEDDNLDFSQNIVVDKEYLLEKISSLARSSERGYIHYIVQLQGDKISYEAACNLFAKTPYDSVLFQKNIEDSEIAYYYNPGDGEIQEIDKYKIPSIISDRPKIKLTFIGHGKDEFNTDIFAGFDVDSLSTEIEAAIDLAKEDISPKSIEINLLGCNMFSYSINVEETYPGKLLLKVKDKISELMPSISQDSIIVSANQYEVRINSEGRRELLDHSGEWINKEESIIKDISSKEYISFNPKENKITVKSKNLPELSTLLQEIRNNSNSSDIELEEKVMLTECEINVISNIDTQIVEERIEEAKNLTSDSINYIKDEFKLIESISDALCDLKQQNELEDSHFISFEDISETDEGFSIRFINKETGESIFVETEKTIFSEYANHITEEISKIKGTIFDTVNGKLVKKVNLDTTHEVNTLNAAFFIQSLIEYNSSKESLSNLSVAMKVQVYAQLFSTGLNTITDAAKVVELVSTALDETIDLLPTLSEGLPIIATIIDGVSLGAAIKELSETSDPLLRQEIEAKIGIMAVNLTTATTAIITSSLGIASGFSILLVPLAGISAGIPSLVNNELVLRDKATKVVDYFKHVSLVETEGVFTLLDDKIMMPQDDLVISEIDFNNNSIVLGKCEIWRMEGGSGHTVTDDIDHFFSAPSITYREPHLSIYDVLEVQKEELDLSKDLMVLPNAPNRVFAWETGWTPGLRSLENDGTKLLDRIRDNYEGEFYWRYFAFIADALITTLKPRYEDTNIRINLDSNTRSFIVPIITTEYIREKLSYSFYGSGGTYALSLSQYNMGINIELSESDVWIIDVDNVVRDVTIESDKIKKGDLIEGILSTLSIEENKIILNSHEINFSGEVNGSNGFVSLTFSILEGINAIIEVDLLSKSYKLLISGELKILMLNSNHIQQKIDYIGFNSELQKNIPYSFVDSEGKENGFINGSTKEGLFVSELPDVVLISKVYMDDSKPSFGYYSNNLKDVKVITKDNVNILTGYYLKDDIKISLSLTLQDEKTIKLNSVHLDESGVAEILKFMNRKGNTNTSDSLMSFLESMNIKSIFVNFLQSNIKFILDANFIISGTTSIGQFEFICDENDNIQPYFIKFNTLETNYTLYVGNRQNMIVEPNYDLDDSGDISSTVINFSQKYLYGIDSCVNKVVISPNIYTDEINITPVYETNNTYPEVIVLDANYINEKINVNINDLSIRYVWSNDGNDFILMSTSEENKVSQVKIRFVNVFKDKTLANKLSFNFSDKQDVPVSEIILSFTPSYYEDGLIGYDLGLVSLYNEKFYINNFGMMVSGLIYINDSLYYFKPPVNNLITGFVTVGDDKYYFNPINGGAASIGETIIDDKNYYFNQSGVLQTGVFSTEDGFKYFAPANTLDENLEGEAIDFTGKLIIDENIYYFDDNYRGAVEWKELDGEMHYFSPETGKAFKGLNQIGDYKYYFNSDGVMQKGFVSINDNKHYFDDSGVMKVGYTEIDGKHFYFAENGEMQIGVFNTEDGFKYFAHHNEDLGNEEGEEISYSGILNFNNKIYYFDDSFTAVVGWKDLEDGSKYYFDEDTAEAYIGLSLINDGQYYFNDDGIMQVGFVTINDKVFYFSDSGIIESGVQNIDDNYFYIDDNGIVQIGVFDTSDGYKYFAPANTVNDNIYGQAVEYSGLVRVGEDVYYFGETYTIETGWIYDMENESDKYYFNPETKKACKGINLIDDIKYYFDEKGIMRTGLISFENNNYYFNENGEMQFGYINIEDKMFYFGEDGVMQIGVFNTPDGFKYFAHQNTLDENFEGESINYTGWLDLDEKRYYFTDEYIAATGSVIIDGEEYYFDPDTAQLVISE
PrP UTR inh – inhibition of PrP 5' UTR reporter expression; cell-based PrP 5' UTR mRNA reporter, plate reader; inhibition, % (concentration not given with the values); 0.35% of 340,000 active; AID 488862, 2010; in the data active = inhibition above about 52%
SSB-PriA inh – inhibitors of Klebsiella pneumoniae PriA binding to SSB C-terminal tail, primary screen, biochemical, AlphaScreen; AlphaScreen SSBct-PriA binding, biotinylated peptide; inhibition, % at 33 µM; 0.6% of 430,000 active; AID 1272365, 2023; in the data active = inhibition mostly above about 37%, no sharp cut-off; inactive = mostly below about 20%
PrP 5UTR single – prion 5' UTR mRNA inhibition, cherry-pick retest | shares compounds with PrP UTR inh | cell-based prion protein 5' UTR reporter, plate reader | inhibition, % at 2.5 µM | 48% of 1,100 active; in the data active = inhibition above about 54%
A number is an active result; - = inactive; . = no result shown; ! = not active in a repeat.

SMILES | Mtb hypoxia rep | FadD28 binding | Mtb BioA inh | TcdB inh | PrP UTR inh | SSB-PriA inh | PrP 5UTR single
COc1ccc(C(=O)NCc2cccs2)cc1S(=O)(=O)N1CCOCC1 | - | - | - | - | - | - | .
N#Cc1ccc(S(=O)(=O)NC[C@H]2O[C@@H](n3ccc(N)nc3=O)[C@H](O)[C@@H]2O)cc1 | . | - | - | - | . | . | .
CCOc1ccc(NC(=O)c2cc(S(=O)(=O)N3CCOCC3)cn2C)cc1 | - | - | - | - | 51 | - | -
O=C1CC(SC(=NCc2ccc3c(c2)OCO3)Nc2ccccc2)C(=O)N1 (stereo unspecified) | - | - | - | . | 73 | - | -
COC(=O)c1c(N)sc(C(=O)NCCc2ccccc2)c1C | . | - | - | - | 70 | - | 64
Cc1c(Cc2ccccc2)sc(/N=C/c2ccc3ccccc3c2)c1C(N)=O | . | - | . | . | 60 | . | 95
Cc1ccc(C)c(NC(=O)CSc2ncccn2)c1 | . | . | . | . | . | - | .
CCc1ccc(/C=C2\SC(=S)N(CCCC(=O)Nc3ccccn3)C2=O)cc1 | - | - | . | . | 57.2 | - | 55.1
Cc1ccc(OC(=O)N(C)C[C@@H]2OCc3ccccc3-c3c(n(C)c4ccccc34)C(=O)N([C@H](C)CO)C[C@H]2C)cc1 | . | . | . | - | . | . | .
COc1ccc(NC(C)=O)cc1NC(=O)Cc1cc(-c2ccc(F)cc2)on1 | . | . | . | . | . | - | .
O=C(Nc1cccc(-c2ccc3nnc(-c4ccncc4)n3n2)c1)c1ccc(F)cc1F | . | . | . | . | . | - | .
CCCSc1ccc2nc(-c3ccccc3)cn2c1 | - | - | . | . | 60 | - | 75
CC(C)Oc1ccc(C(=O)Nc2nc3ccccc3[nH]2)cc1 | - | - | - | - | 60.9 | - | 61.7
Cn1c(=O)c2c(nc(Nc3ccc(S(N)(=O)=O)cc3)n2CC(=O)O)n(C)c1=O | . | . | . | . | . | - | .
O=C(COC(=O)/C=C/c1cccs1)Nc1ccc(F)cc1 | - | - | - | - | - | - | .
CC1CN(C(=O)CCNC(=O)c2ccc(Cl)cc2)CC(C)O1 (stereo unspecified) | - | - | - | - | - | - | .
CC(=O)Nc1ccccc1NC(=O)CC(C)=NNC(=O)C(=O)Nc1cccc(Cl)c1C | - | . | . | . | . | - | .
CC(C)(O)/C=C/C(=O)C(C)(O)C1[C@H](O)C[C@@]2(C)C3CC=C4C(C[C@H](O)[C@@H](O)C4(C)C)[C@]3(C)C(=O)C[C@]12C (stereo partly specified) | . | . | . | . | . | - | .
COc1ccc(C(=O)OCC(=O)Nc2cccc(S(=O)(=O)N3CCCCCC3)c2)cc1[N+](=O)[O-] | - | - | - | - | - | - | .
Cc1ccc(-c2cn3nc(C)c(C)nc3n2)cc1 | . | - | - | . | 67.0 | - | 64.5
CN1CCc2c(c3ccccc3n2Cc2ccccc2)C1 | - | - | - | - | 58! | - | -
COc1cc(OC)c2c(-c3cccc(-c4sccc4C(C)=O)c3)cc(=O)oc2c1 | - | - | - | - | - | - | .
COc1cc(-c2nc3ccccn3c2N)ccc1O | - | - | - | - | - | - | .
Cc1ccc(CNC(=O)[C@H](Cc2ccccc2)NC(=O)c2ccco2)cc1 | - | - | - | - | - | - | .
O=C1c2ccccc2C(O)(c2ncc[nH]2)N1C1CCCCC1 (stereo unspecified) | - | - | - | . | 69.3 | - | -
SMILES | Mtb hypoxia rep | FadD28 binding | Mtb BioA inh | TcdB inh | PrP UTR inh | SSB-PriA inh | PrP 5UTR single
O=S(=O)(Nc1nc2ccccc2nc1Nc1ccc2c(c1)OCCO2)c1cccs1 | - | - | - | - | - | - | .
Cc1nc2ncccn2c1-c1csc(Nc2ccc(N(C)C)cc2)n1 | - | - | . | - | 60.3 | - | 90.3
CC(=O)N1CCN(S(=O)(=O)c2cccc(C(=O)NC3CCCc4ccccc43)c2)CC1 (stereo unspecified) | - | - | . | . | - | - | .
O=C1C=C(Nc2cccc3cccnc23)c2ccccc2C1=O | . | - | - | - | 64.2 | - | -
CC(C)OCCCNC(=O)Cc1ccc(Br)cc1 | - | - | . | . | 82.9 | - | -
Cc1ccc(C(=O)NCCc2ccccc2)cc1 | . | - | - | . | 59 | - | 64
N=C(N)SCP(=O)(c1ccccc1)c1ccccc1 | - | - | . | - | 63.6 | - | -
COc1ccc(OC)c(-c2nc(C(=O)NCCCN3CCOCC3)cc3c2[nH]c2ccccc23)c1 | . | - | - | - | 54.0 | - | -
C/C(=N\NC(=O)c1n[nH]c2c1CCC2)c1cccs1 | . | - | - | - | 75.9 | . | 73.0
O=C(NC1=NCCS1)C1COc2ccccc2O1 (stereo unspecified) | - | - | - | . | 72 | - | 77

Source: PubChem BioAssay (several laboratories)
